Test results published in PubChem BioAssay AID1159580 (chemical genetic matrix, 2015).
Among all 5,500 compounds or so, about 2,000 (36%) were called active. Not shown: some 18% with an inconclusive outcome. Rule as the data show it: active = normalized growth mostly below about 0.91 (no sharp cut-off); inconclusive = no clear call, values can overlap the other calls; inactive = mostly above about 0.92. Some of the results follow.

Test: chemical genetic growth profiling, strain panel (AID 1159580);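 also: tested at 20 µM; growth read once vehicle control cultures reached saturation at 30 °C; 1 = growth at the plate median or of vehicle wells; lower values mean less growth of the strain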
Settings: growth OD

Measured: normalized growth

Oc1cccc2cccnc12
active: S. cerevisiae deletion strains, locus YKL009W, strain mrt4, active compounds read low 0.741 | S. cerevisiae deletion strains, locus YKL068W, active compounds read low 0.0531 | S. cerevisiae deletion strains, locus YKL085W, strain MDH1 (second series), active compounds read low 0.0521 | S. cerevisiae deletion strains, locus YKL085W, strain MDH1, active compounds read low 0.0521 | S. cerevisiae deletion strains, locus YKL160W, strain elf1, active compounds read low 0.0679 | S. cerevisiae deletion strains, locus YKL190W, strain CNB1, active compounds read low 0.0517 | S. cerevisiae deletion strains, locus YKR001C, strain vps1, active compounds read low 0.0622 | S. cerevisiae deletion strains, locus YKR026C, strain gcn3, active compounds read low 0.356 | S. cerevisiae deletion strains, locus YKR091W, strain srl3, active compounds read low 0.5 | S. cerevisiae deletion strains, locus YLL001W, strain dnm1, active compounds read low 0.0604 | S. cerevisiae deletion strains, locus YLL026W, active compounds read low 0.0573 | S. cerevisiae deletion strains, locus YLL041C, strain sdh2, active compounds read low 0.132 | S. cerevisiae deletion strains, locus YLR027C, strain aat2, active compounds read low 0.0569 | S. cerevisiae deletion strains, locus YLR039C, strain RIC1, active compounds read low 0.0939 | S. cerevisiae deletion strains, locus YLR058C, strain SHM2, active compounds read low 0.786 | S. cerevisiae deletion strains, locus YLR102C, strain apc9, active compounds read low 0.0613 | S. cerevisiae deletion strains, locus YLR221C, strain rsa3, active compounds read low 0.0643 | S. cerevisiae deletion strains, locus YLR258W, strain gsy2, active compounds read low 0.0623 | S. cerevisiae deletion strains, locus YLR262C, strain YPT6 (second series), active compounds read low 0.0792 | S. cerevisiae deletion strains, locus YLR262C, strain YPT6, active compounds read low 0.124 | S. cerevisiae deletion strains, locus YLR268W, strain sec22, active compounds read low 0.0693 | S. cerevisiae deletion strains, locus YLR320W, strain mms22, active compounds read low 0.0884 | S. cerevisiae deletion strains, locus YLR330W, strain CHS5, active compounds read low 0.0553 | S. cerevisiae deletion strains, locus YLR342W, strain FKS1 (second series), active compounds read low 0.0627 | S. cerevisiae deletion strains, locus YLR342W, strain FKS1, active compounds read low 0.0636 | S. cerevisiae deletion strains, locus YLR357W, strain rsc2, active compounds read low 0.117 | S. cerevisiae deletion strains, locus YLR370C, strain arc18, active compounds read low 0.0611 | S. cerevisiae deletion strains, locus YLR371W, strain rom2, active compounds read low 0.0611 | S. cerevisiae deletion strains, locus YLR384C, strain iki3, active compounds read low 0.0615 | S. cerevisiae deletion strains, locus YLR418C, strain cdc73, active compounds read low 0.0961 | S. cerevisiae deletion strains, locus YML016C, strain PPZ1, active compounds read low 0.0529 | S. cerevisiae deletion strains, locus YML032C, strain rad52, active compounds read low 0.385 | S. cerevisiae deletion strains, locus YML120C, strain ndi1, active compounds read low 0.0583 | S. cerevisiae deletion strains, locus YML124C, strain tub3, active compounds read low 0.0625 | S. cerevisiae deletion strains, locus YMR058W, strain fet3, active compounds read low 0.0576 | S. cerevisiae deletion strains, locus YMR078C, strain ctf18, active compounds read low 0.553 | S. cerevisiae deletion strains, locus YMR125W, strain sto1, active compounds read low 0.0733 | S. cerevisiae deletion strains, locus YMR129W, active compounds read low 0.0569 | S. cerevisiae deletion strains, locus YMR205C, strain PFK2, active compounds read low 0.214 | S. cerevisiae deletion strains, locus YMR223W, strain ubp8, active compounds read low 0.0625 | S. cerevisiae deletion strains, locus YMR231W, strain pep5, active compounds read low 0.0683 | S. cerevisiae deletion strains, locus YMR307W, strain GAS1, active compounds read low 0.108 | S. cerevisiae deletion strains, locus YNL067W, strain RPL9B, active compounds read low 0.0496 | S. cerevisiae deletion strains, locus YNL071W, strain lat1, active compounds read low 0.0618 | S. cerevisiae deletion strains, locus YNL209W, strain ssb2, active compounds read low 0.0612 | S. cerevisiae deletion strains, locus YNL233W, strain BNI4, active compounds read low 0.0522 | S. cerevisiae deletion strains, locus YNL248C, strain rpa49, active compounds read low 0.0751 | S. cerevisiae deletion strains, locus YNL250W, strain rad50, active compounds read low 0.0636 | S. cerevisiae deletion strains, locus YNL271C, strain bni1, active compounds read low 0.0611 | S. cerevisiae deletion strains, locus YNL298W, strain CLA4, active compounds read low 0.0629 | S. cerevisiae deletion strains, locus YNL307C, strain MCK1, active compounds read low 0.0661 | S. cerevisiae deletion strains, locus YNL322C, strain KRE1 (second series), active compounds read low 0.0706 | S. cerevisiae deletion strains, locus YNL322C, strain KRE1, active compounds read low 0.0518 | S. cerevisiae deletion strains, locus YNR049C, strain mso1, active compounds read low 0.0568 | S. cerevisiae deletion strains, locus YNR052C, strain pop2, active compounds read low 0.749 | S. cerevisiae deletion strains, locus YOL006C, strain TOP1, active compounds read low 0.113 | S. cerevisiae deletion strains, locus YOL147C, strain pex11, active compounds read low 0.127 | S. cerevisiae deletion strains, locus YOR001W, strain rrp6, active compounds read low 0.0671 | S. cerevisiae deletion strains, locus YOR061W, strain CKA2, active compounds read low 0.0507 | S. cerevisiae deletion strains, locus YOR069W, strain VPS5, active compounds read low 0.0519 | S. cerevisiae deletion strains, locus YOR070C, strain gyp1, active compounds read low 0.0577 | S. cerevisiae deletion strains, locus YOR080W, strain dia2, active compounds read low 0.0646 | S. cerevisiae deletion strains, locus YOR083W, strain WHI5, active compounds read low 0.167 | S. cerevisiae deletion strains, locus YOR106W, strain vam3, active compounds read low 0.0652 | S. cerevisiae deletion strains, locus YOR136W, strain idh2, active compounds read low 0.0689 | S. cerevisiae deletion strains, locus YOR144C, strain elg1, active compounds read low 0.712 | S. cerevisiae deletion strains, locus YOR184W, strain ser1, active compounds read low 0.0694 | S. cerevisiae deletion strains, locus YOR265W, strain rbl2, active compounds read low 0.0565 | S. cerevisiae deletion strains, locus YOR270C, strain vph1, active compounds read low 0.0934 | S. cerevisiae deletion strains, locus YOR290C, strain snf2, active compounds read low 0.0963 | S. cerevisiae deletion strains, locus YOR316C, strain cot1, active compounds read low 0.0587 | S. cerevisiae deletion strains, locus YPL051W, strain arl3, active compounds read low 0.063 | S. cerevisiae deletion strains, locus YPL055C, strain LGE1, active compounds read low 0.0702 | S. cerevisiae deletion strains, locus YPL078C, strain atp4, active compounds read low 0.0642 | S. cerevisiae deletion strains, locus YPL106C, strain sse1, active compounds read low 0.104 | S. cerevisiae deletion strains, locus YPL240C, strain hsp82, active compounds read low 0.112 | S. cerevisiae deletion strains, locus YPL241C, strain CIN2, active compounds read low 0.0551 | S. cerevisiae deletion strains, locus YPR119W, strain clb2, active compounds read low 0.0623 | S. cerevisiae deletion strains, locus YPR141C, strain kar3, active compounds read low 0.0649 | S. cerevisiae deletion strains, locus YPR163C, strain tif3, active compounds read low 0.0763 | S. cerevisiae deletion strains, locus YPR167C, strain met16, active compounds read low 0.0614 | S. cerevisiae deletion strains, strain wtn01, active compounds read low 0.0583 | S. cerevisiae strains, strain wild type, active compounds read low 0.0541
inactive: S. cerevisiae deletion strains, locus YLR113W, strain HOG1, active compounds read low 1.04 | S. cerevisiae deletion strains, locus YNL183C, strain NPR1, active compounds read low 0.919 | S. cerevisiae deletion strains, locus YOL012C, strain htz1 0.214 | S. cerevisiae deletion strains, locus YOR231W, strain MKK1, active compounds read low 0.916 | S. cerevisiae deletion strains, locus YPL256C, strain CLN2, active compounds read low 0.971
